Reference: the supplement of paper PMC10338343
± gives the standard deviation.

Legend:
[1] = test system: MILI (PIWIL2) piRISC loaded with L1MC piRNA (26 nt); test: pre-steady-state target cleavage rate (min^-1); guide: L1MC piRNA 5'p-UAACUAAAUACUAUGCAAGCUGUAGG; higher = faster piRNA-guided slicing of the target
Procedure, shortened: (§1)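 The pre-steady-state cleavage rate came from a burst-and-steady-state fit to pooled data from three Cleave-'n-Seq trials, in which uncleaved targets were sequenced and normalised to depth and to weakly complementary targets. Each reaction held 0.1 nM transcribed, DNA-blocked target RNA library and 1 nM active affinity-purified piRISC carrying one synthetic guide, with or without 500 nM GTSF1 partner protein, in HEPES–potassium acetate buffer at 33 °C for 0–8 or 0–960 min. k3 was capped at 0.0001 min^-1.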

[2] = test system: EfPiwi piRISC loaded with L1MC piRNA (26 nt); test: pre-steady-state target cleavage rate (min^-1); auxiliary factor: 500 nM Ephydatia muelleri Gtsf1; guide: L1MC piRNA 5'p-UAACUAAAUACUAUGCAAGCUGUAGG; MIWI and MILI are mouse PIWI proteins and EfPiwi is from a freshwater sponge; tags in brackets are library labels; higher = faster piRNA-guided slicing of the target
Procedure, shortened: as §1

[3] = auxiliary factor: 500 nM mouse GTSF1
[4] = auxiliary factor: none (no GTSF1)

Row | Sequence | pre-steady-state target cleavage rate [1, 3] | pre-steady-state target cleavage rate [1, 4] | pre-steady-state target cleavage rate [2]
1 | UCCUGCUACAGCAUGCAUAGUAUUAAGUUA | 0.331 ± 0.043 | 0.00346 ± 0.0032 | 0.00828 ± 0.0024
2 | UCCUGCUACAGCUUGCUUAGUAUUUAGUUA | 0.248 ± 0.013 | 0.00684 ± 0.0021 | 0.0201 ± 0.0068
3 | UCCUGGAUCCGCUUGCAUAGUAUUUAGUUA | 0.297 ± 0.019 | 0.00868 ± 0.0026 | 0.146 ± 0.029
4 | UCCUGGAUGAGCUUGCAUAGUAUUUAGGUUA | 0.195 ± 0.028 | 0.0044 ± 0.0031 | 0.0031 ± 0.002
5 | UCCUGGAAGAGCUUGCAUUGUAUUUAGUUA | 0.208 ± 0.011 | 0.00838 ± 0.0031 | 0.0104 ± 0.0029
6 | UCCUCCAACAGCUUGCAUAGUAUUAAGUUA | 0.135 ± 0.021 | 0.0033 ± 0.0024 | 0.00502 ± 0.002
7 | UCCUGGAACAGGUUGCAUAGUAUUAAGUUA | 0.213 ± 0.023 | 0.00415 ± 0.0022 | 0.00329 ± 0.0021
8 | UCCUGGAACAGCUUGCAUAGUAUUUGGUUA | 0.221 ± 0.026 | 0.00881 ± 0.0026 | 0.00496 ± 0.002
9 | UCCUGGAUUAGCUUGCAUAGUAUUUAGUUA | 0.232 ± 0.016 | 0.00961 ± 0.0024 | 0.0447 ± 0.011
10 | UCCUGGUACAGCUUGCUUAGUUUUUAGUUA | 0.0347 ± 0.011 | 0.00709 ± 0.0023 | 0.00346 ± 0.003
11 | UCCUCCUACAGCUCUGCAUAGUAUUUAGUUA | 0.276 ± 0.014 | 0.00692 ± 0.0018 | 0.0445 ± 0.014
12 | UCCUCCUACAGCAUGCAUUGUAUUUAGUUA | 0.217 ± 0.015 | 0.0102 ± 0.0027 | 0.0134 ± 0.0043
13 | UCCUGGUACAGCUUGCAUAGUAUUUUGUUA | 0.118 ± 0.024 | 0.00398 ± 0.0037 | 0.00618 ± 0.003
14 | UCCUGGAACAGCUUGGAUAGUAAUUAGUUA | 0.21 ± 0.025 | 0.00493 ± 0.0022 | 0.00719 ± 0.0026
15 | UCCUGGUACAGCUUGCACAGUAUUUAGUUA | 0.156 ± 0.013 | 0.0127 ± 0.0032 | 0.0505 ± 0.015
16 | UCCUGGAUGUGCUUGCAUAGUAUUUAGUUUA | 0.141 ± 0.015 | 0.00735 ± 0.0032 | 0.00801 ± 0.0032
17 | UCCUGCUACAGCAAGCAUAGUAUUUAGUUA | 0.325 ± 0.022 | 0.00524 ± 0.0031 | 0.0176 ± 0.0059
